Source: PubChem
Rab9 promoter act = qHTS Assay for Rab9 Promoter Activators | Huh7 Rab9 promoter-luciferase reporter, luminescence, 24 h | Potency, µM (highest dose often 9.22 µM), inactives show top-dose activation, negative = inhibition, actives largely listed as activators | hit rate 2.8% among 320,000; further: % of control where 0% means no effect; nearly all actives have a fitted effect of over 60% in size
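Cells were plated at 1500 per well in reduced-serum medium with 10% FBS and left 2 h. Compound in DMSO was then added for 24 h at 37 °C. Reporter signal was read by luminescence after 10 min with luciferase detection reagent.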
FLuc counter = qHTS profiling assay for firefly luciferase inhibitor/activator using purifed enzyme and Km concentrations of substrates (counterscreen for miR-21 project). Luciferin 4-monooxygenase (Photinus pyralis), P08659. purified FLuc, Km substrates, luminescence inhibition. Potency, µM (doses to about 57.5 µM), for inactives: at the highest dose activity change, negative = inhibition, usual class: inhibitors. hit rate 6.9% among 360,000. AID 588342, 2011;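 further: plate controls were vehicle for no effect and reference inhibitor for full effect; nearly all actives have a fitted effect of over 55% in size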
Target sequence (P08659 whole entry, looked up): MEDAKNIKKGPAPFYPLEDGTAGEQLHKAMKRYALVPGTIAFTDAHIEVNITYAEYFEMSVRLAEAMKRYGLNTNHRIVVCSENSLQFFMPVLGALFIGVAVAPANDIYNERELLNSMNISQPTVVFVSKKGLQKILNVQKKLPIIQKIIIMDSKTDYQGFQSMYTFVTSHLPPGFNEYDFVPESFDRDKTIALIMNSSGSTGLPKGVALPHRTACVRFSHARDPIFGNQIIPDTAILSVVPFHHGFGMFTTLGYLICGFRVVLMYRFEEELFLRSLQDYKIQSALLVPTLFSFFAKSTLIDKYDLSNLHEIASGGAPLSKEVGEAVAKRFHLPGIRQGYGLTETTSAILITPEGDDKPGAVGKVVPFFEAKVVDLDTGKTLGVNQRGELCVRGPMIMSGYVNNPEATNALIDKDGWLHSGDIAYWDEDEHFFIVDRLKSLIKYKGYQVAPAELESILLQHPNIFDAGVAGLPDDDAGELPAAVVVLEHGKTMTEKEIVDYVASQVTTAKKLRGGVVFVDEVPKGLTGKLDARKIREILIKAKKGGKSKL
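Purified P. pyralis luciferase (10nM final) with 10uM D-luciferin and 10uM ATP (Km levels) in 50mM Tris acetate pH 7.5, 10mM Mg acetate, 0.01% Tween-20, 0.05% BSA; qHTS 6-point titration, ~60 µM downward; luminescence read.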
ELG1 genotoxic = qHTS screen for small molecules that induce genotoxicity in human embryonic kidney (HEK293T) cells expressing luciferase-tagged ELG1; HEK293T ELG1-luciferase reporter, luminescence, 16 h; Potency, µM (doses to about 46 µM), without a hit: at the highest dose activity change, positive = activation, most hits filed as activators; hit rate 1.3% among 330,000; further: % of control where 0% means no effect; nearly all actives have a fitted effect of over 60% in size
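ELG1-luciferase HEK293T cells, 2,000/well; compound pinned in; 16 hr, 37 °C, 5% CO2; ONE-Glo, 30 min RT; luminescence on CCD imager.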
SMN2 splice up = qHTS Assay for Enhancers of SMN2 Splice Variant Expression. HEK293 SMN2-luciferase splicing reporter, luminescence, 30-36 h. Potency, µM (series often up to 46.1 µM), for inactives: top-dose activity change, positive = activation, hits mostly activators. hit rate 2.8% among 210,000; further: % of control where 0% means no effect; nearly all actives have a fitted effect of over 55% in size
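HEK293 cells carry an SMN2 […]–luciferase reporter in which exon 7 inclusion puts luciferase in frame. Cells were plated 10-12 h before compound addition, then incubated 30-36 h at 37C. ONE-Glo luminescence was read; sodium butyrate at 4.5 mM final served as control.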
NPC1 promoter act = qHTS Assay for NPC1 Promoter Activators. Huh7 NPC1 promoter luciferase reporter, 24 h. AID 485313, 2010. hit rate 2.4% among 320,000. Potency, µM (doses to about 9.22 µM), inactives show top-dose activation, most hits filed as activators; further: % of control where 0% means no effect; nearly all actives have a fitted effect of over 60% in size
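Readout is luciferase luminescence, reflecting NPC1 promoter activation in stably transfected Huh7 cells after 24 h compound exposure at 37 °C in reduced-serum medium with 10% FBS.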
KinaseGlo FLuc = Counterscreen for Luciferase (Kinase-Glo TM) Inhibition | Luciferin 4-monooxygenase (Photuris pensylvanica), Q27757 | Kinase-Glo luciferase, ATP luminescence, 8 min | Potency, µM (top dose mostly 38.3 µM), for the others: top-dose activity change, negative = inhibition, actives largely listed as inhibitors | hit rate 0.28% among 200,000 | AID 1379, 2008; further: on the % scale 0 is the no-effect control and ±100 the full control effect; nearly all actives have a fitted effect of over 60% in size
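Recombinant Kinase-Glo luciferase, 10 uM ATP (linear range), luciferin; imidazole pH 7.2 / KCl / MgCl2 / Tween / BSA buffer; 8 min RT; luminescence.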
* hit, by the source's call; ? = inconclusive; nt = no result given; [ ] = dose if it differs, or a comment. The list is not random: actives were taken first. Their share in the collection is about 7.5%. The call rests on the fitted dose curve; in most records, active means well fitted curve in the direction sought with a large enough effect; inconclusive means small, poorly fitted or top-dose-only effect, or another doubt; inactive means no such curve, though single readings can be large; an effect the other way counts as inactive or inconclusive. Potency means the concentration at half of the fitted maximal effect.

SMILES	Rab9 promoter act	FLuc counter	ELG1 genotoxic	SMN2 splice up	NPC1 promoter act	KinaseGlo FLuc
CC[C@](N)(C(=O)O)C(C)C	nt	nt	nt	1%[9.22 µM]	nt	-2%[7.66 µM]
N#Cc1nc(-c2ccc(Cl)cc2)oc1NCCc1ccccn1	?	-10%	8.2µM*	22%	?	1%
O=C(Nc1cccnc1)Nc1cccc([N+](=O)[O-])c1	5%	-18%	-8%	nt	11%	nt
COc1ccc(OC)c(NC(=O)C2=C(C)C(=O)OC23CCN(C(C)C)CC3)c1	nt	-1%	nt	nt	nt	nt
CC(=O)c1ccc(NC(=O)CSc2ccc3nc(-c4ccccc4)cn3n2)cc1	nt	12µM*	nt	nt	nt	nt
CC1(CC(=O)O)O[C@H]2CCCCC[C@H]2O1 (stereo partly drawn) (tested in a mixture with another compound)	nt	nt	nt	6%[9.22 µM]	nt	-6%[7.66 µM]
COc1ccc(/C=C/C(=O)/C=C/c2ccc(OC)cc2OC)c(OC)c1	nt	nt	nt	0%	nt	-3%
COc1cccc(OC)c1C(=O)Nc1nnc(C)s1	nt	2%	nt	-8%	nt	nt
O=C(NNc1nc(-c2ccc(Cl)cc2)cs1)c1ccco1	25%	24µM*	1%	19%	14%	1%
O=C(CSc1nnc(C2COc3ccccc3O2)o1)N1CCN(c2ccccc2)CC1 (stereo unspecified)	5%	0%	0%	7%	-4%	-1%
CC1=NOC(=O)/C1=C/c1ccc(N(C)C)cc1	1%	7.6µM*	6%	nt	-1%	nt
Cc1ccnc(NC(=O)c2ccc(Cl)c(S(=O)(=O)N3CCCC3)c2)c1	?	19µM*	?	nt	?	nt
Cc1ccccc1OCC(=O)Nc1ccccc1OCc1cc(=O)n2ccccc2n1	nt	11µM*	nt	nt	nt	nt
COc1ccc(C2=NNC(c3cc(Cl)cc4c3OCOC4)C2)c(O)c1 (stereo unspecified)	0%	13µM*	-4%	-67%	0%	0%
CC(C)c1ccc(NC(=O)N(CCc2nc3ccccc3[nH]2)C2CCCC2)cc1	4%	7.6µM*	2%	-3%	7%	0%
O=C(c1ccc(NC(=O)C2(c3ccccc3)CCCC2)cc1)N1CCOCC1	-1%	-3%	-5%	nt	-1%	nt
COC(=O)[C@]1(C)N[C@H](CN(C)C(=O)c2ccccc2)[C@@H]2C(=O)N(C)C(=O)[C@@H]21	nt	nt	-1%	nt	nt	nt
CCCNC(=O)c1c(C)nn(-c2cccc(C)c2)c1-n1cccc1	nt	-1%	nt	nt	nt	nt
CCN(CC)C1CCN(C(=O)c2cc(COc3ccc(-n4cncn4)cc3)on2)C1 (stereo unspecified)	5%	-3%	-2%	nt	6%	nt
COc1ccc(CCNC(=O)CSc2nnc(-c3ccccc3)c3ccccc23)cc1OC	-6%	3%	-3%	2%	-3%	-3%
c1ccc(Cn2c(-c3cccs3)nc3nc4ccccc4nc32)cc1	4%	15µM*	4%	-5%	16%	-1%
CCOC(=O)c1c(C)[nH]c(C)c1S(=O)(=O)N1CCCC(C(=O)Nc2ccc(C)c(N(C)C)c2)C1 (stereo unspecified)	nt	-12%	nt	nt	nt	nt
O=C(CSc1nnc(NC(=O)c2ccccc2F)s1)NCC1CCCO1 (stereo unspecified)	?	12µM*	?	nt	?	nt
CCn1nc2cc(C(=O)NCCc3cccs3)ccc2c1OC	1.1µM*	6.7µM*	?	?	2.5µM*	-17%
c1csc(-c2nc3ccccc3[nH]2)c1	?	30µM*	15%	13µM*	?	-15%
Cc1cccc(C(=O)N[C@H](C(=O)Nc2ncc(C)s2)C(C)C)c1	-31%	-9%	?	14µM*	-21%	4%
CCCC(=O)N(C)c1nnc(-c2ccc(OC)cc2)s1	4µM*	7.6µM*	?	10%	27%	-7%
Cc1csc(Nc2ccc(C(=O)O)cc2)n1	16%	?	6%	nt	20%	nt
